# Where a name gives a salt, the structure may show the parent alone. ± gives the standard deviation of the averaged measurements.
# Tests used:
# [1] = tested on: Saccharomyces cerevisiae BY4741 SeMeCo community; test: mean cell size (pixel area) (pixels); higher = larger cells; conditions: 10 µM; 24 h; SM minimal medium
# Outline: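 Yeast cells were fixed with paraformaldehyde, imaged by automated confocal microscopy and analysed in Harmony to obtain mean cell pixel area per well. They came from a four-plasmid fluorescent Saccharomyces cerevisiae BY4741 community, each plasmid complementing one auxotrophy and carrying a fluorescent marker. Before imaging, 70 µl of culture at OD600 = 0.3 was incubated for 24 h in SM medium in 384-well plates predosed acoustically with drug (final 10 µM). Values are means of 3 replicates. Same SeMeCo high-content imaging drug screen: Selleck FDA-approved drugs at 10 µM, 24 h in SM medium, 384-well plates, 3 replicates.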
# [2] = tested on: Saccharomyces cerevisiae BY4741 SeMeCo community; test: z-score of prototroph abundance vs DMSO median; higher = larger share of this subpopulation than in DMSO controls; conditions: 10 µM; 24 h; SM minimal medium; subpopulation (auxotrophy): Prototroph
# Outline: (§1)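 A community of Saccharomyces cerevisiae BY4741 was built from four plasmids that each restored one auxotrophy and encoded a distinct fluorescent protein. Pre-grown overnight to OD600 1.0 and diluted to 0.3, it was dispensed at 70 µl into 384-well plates acoustically predosed with library drugs for a final 10 µM, and grown 24 h in minimal SM medium. Cells were then paraformaldehyde-fixed and imaged by automated confocal microscopy. Thresholds and autofluorescence correction came from single-auxotroph fluorescent strains, and each subpopulation's abundance was scored as a z-score relative to the vehicle-well median.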
# [3] = tested on: Saccharomyces cerevisiae BY4741 SeMeCo community; test: z-score of subpopulation abundance vs DMSO median, subpopulation auxotrophic for M; higher = larger share of this subpopulation than in DMSO controls; conditions: 10 µM; 24 h; SM minimal medium; subpopulation (auxotrophy): M
# Outline: as §1
# [4] = tested on: Saccharomyces cerevisiae BY4741 SeMeCo community; test: z-score of subpopulation abundance vs DMSO median, subpopulation auxotrophic for L; higher = larger share of this subpopulation than in DMSO controls; conditions: 10 µM; 24 h; SM minimal medium; subpopulation (auxotrophy): L
# Outline: as §1
# [5] = tested on: Saccharomyces cerevisiae BY4741 SeMeCo community; test: z-score of subpopulation abundance vs DMSO median, subpopulation auxotrophic for U; higher = larger share of this subpopulation than in DMSO controls; conditions: 10 µM; 24 h; SM minimal medium; subpopulation (auxotrophy): U
# Outline: as §1
# [6] = tested on: Saccharomyces cerevisiae BY4741 SeMeCo community; test: z-score of subpopulation abundance vs DMSO median, subpopulation auxotrophic for H; higher = larger share of this subpopulation than in DMSO controls; conditions: 10 µM; 24 h; SM minimal medium; subpopulation (auxotrophy): H
# Outline: as §1
# [7] = tested on: Saccharomyces cerevisiae BY4741 SeMeCo community; test: z-score of subpopulation abundance vs DMSO median, subpopulation auxotrophic for LM; higher = larger share of this subpopulation than in DMSO controls; conditions: 10 µM; 24 h; SM minimal medium; subpopulation (auxotrophy): LM
# Outline: as §1
# [8] = tested on: Saccharomyces cerevisiae BY4741 SeMeCo community; test: z-score of subpopulation abundance vs DMSO median, subpopulation auxotrophic for HM; higher = larger share of this subpopulation than in DMSO controls; conditions: 10 µM; 24 h; SM minimal medium; subpopulation (auxotrophy): HM
# Outline: as §1
# [9] = tested on: Saccharomyces cerevisiae BY4741 SeMeCo community; test: z-score of subpopulation abundance vs DMSO median, subpopulation auxotrophic for HU; higher = larger share of this subpopulation than in DMSO controls; conditions: 10 µM; 24 h; SM minimal medium; subpopulation (auxotrophy): HU
# Outline: as §1
# [10] = tested on: Saccharomyces cerevisiae BY4741 SeMeCo community; test: z-score of subpopulation abundance vs DMSO median, subpopulation auxotrophic for UM; higher = larger share of this subpopulation than in DMSO controls; conditions: 10 µM; 24 h; SM minimal medium; subpopulation (auxotrophy): UM
# Outline: as §1
# [11] = tested on: Saccharomyces cerevisiae BY4741 SeMeCo community; test: z-score of subpopulation abundance vs DMSO median, subpopulation auxotrophic for HLU; higher = larger share of this subpopulation than in DMSO controls; conditions: 10 µM; 24 h; SM minimal medium; subpopulation (auxotrophy): HLU
# Outline: as §1
# [12] = tested on: Saccharomyces cerevisiae BY4741 SeMeCo community; test: z-score of subpopulation abundance vs DMSO median, subpopulation auxotrophic for HUM; higher = larger share of this subpopulation than in DMSO controls; conditions: 10 µM; 24 h; SM minimal medium; subpopulation (auxotrophy): HUM
# Outline: as §1
# [13] = tested on: Saccharomyces cerevisiae BY4741 SeMeCo community; test: z-score of subpopulation abundance vs DMSO median, subpopulation auxotrophic for LUM; higher = larger share of this subpopulation than in DMSO controls; conditions: 10 µM; 24 h; SM minimal medium; subpopulation (auxotrophy): LUM
# Outline: as §1
# [14] = tested on: Saccharomyces cerevisiae BY4741 SeMeCo community; test: z-score of subpopulation abundance vs DMSO median, subpopulation auxotrophic for HLUM; higher = larger share of this subpopulation than in DMSO controls; conditions: 10 µM; 24 h; SM minimal medium; subpopulation (auxotrophy): HLUM
# Outline: as §1
# [15] = tested on: Saccharomyces cerevisiae BY4741 SeMeCo community; test: z-score of subpopulation abundance vs DMSO median, subpopulation auxotrophic for LU; higher = larger share of this subpopulation than in DMSO controls; conditions: 10 µM; 24 h; SM minimal medium; subpopulation (auxotrophy): LU
# Outline: as §1
# [16] = tested on: Saccharomyces cerevisiae BY4741 SeMeCo community; test: z-score of subpopulation abundance vs DMSO median, subpopulation auxotrophic for HL; higher = larger share of this subpopulation than in DMSO controls; conditions: 10 µM; 24 h; SM minimal medium; subpopulation (auxotrophy): HL
# Outline: as §1
# [17] = tested on: Saccharomyces cerevisiae BY4741 SeMeCo community; test: z-score of subpopulation abundance vs DMSO median, subpopulation auxotrophic for HLM; higher = larger share of this subpopulation than in DMSO controls; conditions: 10 µM; 24 h; SM minimal medium; subpopulation (auxotrophy): HLM
# Outline: as §1
Structure (SMILES),mean cell size [1],z-score of prototroph abundance [2],z-score of subpopulation abundance [3],z-score of subpopulation abundance [4],z-score of subpopulation abundance [5],z-score of subpopulation abundance [6],z-score of subpopulation abundance [7],z-score of subpopulation abundance [8],z-score of subpopulation abundance [9],z-score of subpopulation abundance [10],z-score of subpopulation abundance [11],z-score of subpopulation abundance [12],z-score of subpopulation abundance [13],z-score of subpopulation abundance [14],z-score of subpopulation abundance [15],z-score of subpopulation abundance [16],z-score of subpopulation abundance [17]
COCC(=O)Nc1cc(Sc2ccccc2)ccc1N=C(NC(=O)OC)NC(=O)OC [Febantel],12.3 ± 0.18,-0.31,1.45,-0.03,-1.73,0.91,0.89,1.62,-0.73,-0.56,-0.05,-0.11,0.02,-0.82,,,
COC(=O)Nc1nc2cc(Sc3ccccc3)ccc2[nH]1 [Fenbendazole],12.3 ± 0.23,0.03,0.61,0.52,-0.17,0.06,0.66,0.22,-0.37,0.27,-0.08,,,-0.28,,,
CC(=O)[C@H]1CC[C@H]2[C@@H]3CC=C4C[C@@H](O)CC[C@]4(C)[C@H]3CC[C@]12C [Pregnenolone],12.46 ± 0.12,0.29,,1.12,-0.89,-0.46,0.32,-0.44,-0.76,-0.48,-0.1,-0.94,-0.02,0.21,-0.42,0.47,0.71
O=C(C1CCCCC1)N1CC(=O)N2CCc3ccccc3C2C1 (stereo not drawn) [Praziquantel],,-0.09,0.19,,0.5,-0.1,0.34,-0.5,-0.36,0.1,0.47,-0.37,0.43,0.11,,-0.41,-1.06
CCOc1ccc2ccccc2c1C(=O)N[C@@H]1C(=O)N2[C@@H]1SC(C)(C)[C@@H]2C(=O)O [Nafcillin Sodium],12.2 ± 0.23,0.32,,0.95,-0.63,-0.47,0.39,0.22,-0.72,-0.68,-0.19,0,0.08,-0.09,0.04,-0.51,-0.71
O=C1c2cccc3c2[C@H](CCC3)CN1[C@@H]1CN2CCC1CC2 [Palonosetron],12.2 ± 0.14,-0.11,-0.21,,-0.35,-0.77,-0.55,-0.24,-0.06,0.49,-0.63,0.12,0.34,-0.4,,-0.45,-0.49
CC(=O)O[C@H]1C[C@@H]2CC[C@@H]3[C@H](CC[C@@]4(C)[C@H]3C[C@H]([N+]3(C)CCCCC3)[C@@H]4OC(C)=O)[C@@]2(C)C[C@@H]1N1CCCCC1 [Vecuronium Bromide],12.4 ± 0.31,0.67,-0.47,0.57,-0.48,,-1.11,-0.57,,-0.59,-0.64,0.09,-0.05,0.24,,-0.24,
CC(Cc1ccc(O)c(O)c1)C(C)Cc1ccc(O)c(O)c1 (stereo not drawn) [Nordihydroguaiaretic acid (NDGA)],,0.67,-0.1,,-0.02,-1.01,0.02,-0.39,-0.76,-0.5,0.33,-0.77,0.39,-0.44,,-0.39,-0.39
CCc1c2c(nc3ccc(OC(=O)N4CCC(N5CCCCC5)CC4)cc13)-c1cc3c(c(=O)n1C2)COC(=O)[C@]3(O)CC [Irinotecan HCl Trihydrate],12.5 ± 0.15,-0.17,,-0.66,-0.91,0.65,0.19,0.47,-0.6,-0.07,-0.35,0.52,0.14,0.04,-0.66,0.06,0.91
C[C@](N)(Cc1ccc(O)c(O)c1)C(=O)O [Methyldopa],12.3 ± 0.034,0.97,-1.02,,-0.29,0.34,-0.77,,-0.06,-0.7,-0.36,-0.27,-1.19,-0.4,,-0.91,-0.36
COc1ccc(C[C@H](N)C(=O)N[C@H]2[C@@H](O)[C@H](n3cnc4c(N(C)C)ncnc43)O[C@@H]2CO)cc1 [Puromycin 2HCl],,-0.54,0.81,-0.61,0.92,-0.66,,0,0.15,1.61,-0.44,0.39,-0.39,-0.22,,-0.16,
CO[C@H]1C[C@@H]2CC[C@@H](C)[C@@](O)(O2)C(=O)C(=O)N2CCCC[C@H]2C(=O)O[C@H]([C@H](C)C[C@@H]2CC[C@@H](OC(=O)C(C)(CO)CO)[C@H](OC)C2)CC(=O)[C@H](C)/C=C(\C)[C@@H](O)[C@@H](OC)C(=O)[C@H](C)C[C@H](C)/C=C/C=C/C=C/1C,14.17 ± 0.036,-18.4,-1.76,,3.43,13.5,5.51,,28,11.2,28,28.7,14.2,31.6,,15.9,
C=C[C@H]1CN2CC[C@H]1C[C@@H]2[C@@H](O)c1ccnc2ccc(OC)cc12 [Quinidine sulfate],12.4 ± 0.13,-1.18,,2.41,-1.29,,2.28,1.23,-0.47,0.08,1.39,0.61,1.53,2.36,0.61,1.36,1.12
C[C@]12CC[C@@H]3c4ccc(OC(=O)c5ccccc5)cc4CC[C@H]3[C@@H]1CC[C@@H]2O [Estradiol Benzoate],12.4 ± 0.25,-0.27,0.35,0.05,,-0.36,0.31,0.05,-0.12,0.15,-0.51,0.38,,-0.15,,-0.31,

# — the supplement of paper PMC8975748
